Results on 20 compounds are retold here after PubChem BioAssay (NCATS).

Experiment [1] concerns the target Cellular tumor antigen p53 (Homo sapiens) (UniProt P04637). The experiment is described as follows: Primary qHTS for small molecule compounds that upregulate eGFP-tagged delta133p53alpha (in N-terminal) cells. (AID 2060322). Also: nearly all actives have a fitted effect of over 75% in size. Also: potency is read from the fitted curve at half-maximal effect.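 As to activation: series mostly up to about 56 µM; 0% = DMSO vehicle and 100% = reference activator.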 The following applies: NCI-H358 eGFP-delta133p53alpha fluorescence, 24 h; activation: hits give high values. In outline:
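NCI-H358 cells pre-induced 24 h with 10 ng/ml doxycycline to express N-terminal eGFP-delta133p53alpha, then dosed 24 h at 37C without doxycycline; fixed, Hoechst-stained, GFP intensity by laser scanning cytometry, normalized to DMSO (0%) and 57.5 uM 5-azacytidine (100%).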

In experiment [2] the target is Aldehyde dehydrogenase, mitochondrial (Homo sapiens) (UniProt P05091). The experiment is described as follows: qHTS for Inhibitors of the Aldehyde Dehydrogenase Family (ALDH2) Primary screen (AID 2061308).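 Also: plate controls were vehicle for no effect and reference inhibitor for full effect; nearly all actives have a fitted effect of over 55% in size.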
Experiment [3] deals with Retinaldehyde dehydrogenase 3 (Homo sapiens) (UniProt P47895). The experiment in a line: qHTS for Inhibitors of the Aldehyde Dehydrogenase Family (ALDH1A3) Primary screen (AID 2061315).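 Also: plate controls were DMSO vehicle for no effect and reference inhibitor for full effect.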

Each structure is given as a SMILES string. “And” between values parts separate entries of the source, which are not always exact repeats. Equal values may be shown once. Records with an inconclusive call do not appear. The source made the active and inactive calls. Calls follow the shape of the dose curve; as a rule, active = well fitted curve in the direction sought with a large enough effect; inconclusive = small, poorly fitted or top-dose-only effect, or another doubt; inactive = no such curve, though single readings can be large; an effect the other way counts as inactive or inconclusive.

Chain of Cellular tumor antigen p53 (Homo sapiens) (P04637 whole entry, looked up): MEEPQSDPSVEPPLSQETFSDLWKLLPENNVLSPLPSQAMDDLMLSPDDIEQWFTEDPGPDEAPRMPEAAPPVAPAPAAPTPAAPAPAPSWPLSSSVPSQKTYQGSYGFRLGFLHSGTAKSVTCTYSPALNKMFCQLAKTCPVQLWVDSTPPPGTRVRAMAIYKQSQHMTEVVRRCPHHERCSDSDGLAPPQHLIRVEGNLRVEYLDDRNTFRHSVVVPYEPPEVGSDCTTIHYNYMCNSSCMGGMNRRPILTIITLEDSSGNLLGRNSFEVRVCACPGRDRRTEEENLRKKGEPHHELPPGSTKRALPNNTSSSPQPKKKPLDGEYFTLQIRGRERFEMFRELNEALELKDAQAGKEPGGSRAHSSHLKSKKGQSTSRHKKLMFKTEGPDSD

For the compound `O=C(CCCN1CCN(c2ccc(F)cc2)CC1)NC1c2ccccc2CSc2ccccc21` (stereo not given), the activation in experiment [1] is -15% (inactive). The Potency result in experiment [2] and in experiment [3] was “inactive” throughout.

For `CC1(CO)CC2C(O)C3=C(CC(C)(O)C2C1)C(=O)OC3` (stereo not given), the activation in experiment [1] is -12.2% (inactive). Moreover, the Potency entry in experiment [2] and in experiment [3] was “inactive” in each case.

For the compound `COc1cc(CCc2ccccc2)c(C(=O)O)c2c1CC(C(C)(C)O)O2` (stereo not given), the activation in experiment [1] was -13% (inactive). For the same compound, the Potency entry in experiment [2] and in experiment [3] was “inactive” each time.

For `C=C(C)[C@@H]1CC[C@]2(C)CC[C@]3(C)C(CCC4[C@@]5(C)CC[C@H](O)C(C)(C)C5CC[C@]43C)C12` (stereo not given in full), the activation in experiment [1] was -19.6% (inactive). The Potency entry in experiment [2] and in experiment [3] was “inactive” in each case.

Consider `CC1=CC2(O)/C=C/C(C)(O)CC(O)/C=C/C(=O)OC23C(=O)NC(CC(C)C)C3C1C` (stereo not given), for which the activation in experiment [1] was -2.29% (inactive). Further, the Potency entry in experiment [2] and in experiment [3] was “inactive” throughout.

On to `CC1=CC(=O)C(=C(C)C)CC2C1CCC2(C)O` (stereo not given), for which the activation in experiment [1] is -7.14% (inactive). In addition, the Potency entry in experiment [2] and in experiment [3] was “inactive” each time.

In the case of `O=C(O)c1cc(O[C@@H]2O[C@H](CO)[C@@H](O)[C@H](O)[C@H]2O)ccc1O`, in experiment [1], the activation was -3.05% (inactive). For the same compound, the Potency entry in experiment [2] and in experiment [3] was “inactive” in each case.

Take `C=C(C)C1CCC2(C(=O)O)CCC3(C)C(CCC4C5(C)C(C=O)C(O)C(C)(C)C5CCC43C)C12` (stereo not given): the activation in experiment [1] was -19.8% (inactive). Further, the Potency result in experiment [2] and in experiment [3] was “inactive” each time.

As for `C[C@@H]1C[C@H](C)CN(CCC(=O)Nc2ccc(Br)cc2)C1`, the activation in experiment [1] is 13.4% (inactive). The Potency entry in experiment [2] and in experiment [3] was “inactive” in each case.

In the case of `COC(=O)C1(Cc2ccc(O)cc2)OC(=O)C(OC)=C1c1ccc(O)cc1` (stereo not given), the activation in experiment [1] is -7.63% (inactive). Further, the Potency result in experiment [2] and in experiment [3] was “inactive” each time.

Regarding `CC(=O)OC[C@]12[C@H](OC(C)=O)[C@H](OC(=O)c3ccccc3)[C@@H]3[C@@H](OC(C)=O)[C@]1(OC3(C)C)[C@H](C)C[C@H](OC(=O)c1ccccc1)[C@@H]2OC(=O)c1ccccc1`, the activation in experiment [1] was -31.3% (inactive). For the same compound, the Potency entry in experiment [2] and in experiment [3] was “inactive” throughout.

Take `O=c1ccn(C2OC(CO)C(O)C2O)c(=O)[nH]1` (stereo not given): the activation in experiment [1] was 17.6% (inactive). Also, the Potency result in experiment [2] and in experiment [3] was “inactive” each time.

As to `CC(C)CC(=O)OC[C@@]1(O)C[C@@]23CC[C@H]4[C@@](C)(CCC[C@@]4(C)C(=O)O)[C@@H]2CC[C@@H]1C3`, in experiment [1], the activation was -13% (inactive). Further, the Potency entry in experiment [2] and in experiment [3] was “inactive” throughout.

With `C=C1[C@@H]2CC[C@@]3(C)[C@H](c4ccoc4)OC(=O)C[C@]13O[C@H]1CC(=O)C(C)(C)[C@H](CC(=O)OC)[C@]12C`, in experiment [1], the activation is -26.7% (inactive). Further, the Potency result in experiment [2] and in experiment [3] was “inactive” in each case.

On to `CC(=O)OCC1OC(O[C@H]2CC[C@]34C[C@]35CC(O)[C@]3(C)[C@@H]([C@H](C)CC/C=C(\C)C(=O)O)C(O)C[C@@]3(C)C5CC[C@H]4C2(C)C)C(O)C(O)C1OC1OCC(O)C(O)C1O` (stereo not given in full), for which the activation in experiment [1] was -13% (inactive). Moreover, the Potency entry in experiment [2] and in experiment [3] was “inactive” in each case.

With `CCOc1ccc(S(=O)(=O)n2c(C)nc3ccccc32)cc1`, the activation in experiment [1] was -4.33% (inactive). The Potency result in experiment [2] and in experiment [3] was “inactive” in each case.

On to `CNCCN1CCC(c2cc(CN(C)C(=O)c3cccc(Oc4ccccc4)c3)ccn2)CC1`, for which the activation in experiment [1] is -4.33% (inactive). Besides, the Potency result in experiment [2] and in experiment [3] was “inactive” throughout.

On to `CC[C@]12CCCN3CCc4c(n(c5ccccc45)C(=O)C1)[C@@H]32`, for which the Potency in experiment [1] was 13.8 µM (active) and 10.7 µM (active). For the same compound, the Potency entry in experiment [2] and in experiment [3] was “inactive” each time.

As for `CCCC1=CC2=C(CO1)C(=O)C(C)(O)C(OC(=O)c1c(C)cc(OC)cc1O)C2` (stereo not given), the activation in experiment [1] was -1.53% (inactive). The Potency entry in experiment [2] and in experiment [3] was “inactive” throughout.

As to `Fc1ccccc1CNCc1ccc(-c2ccnc3[nH]ccc23)cc1`, in experiment [1], the activation was 7.14% (inactive). In addition, the Potency entry in experiment [2] and in experiment [3] was “inactive” in each case.
